From PubChem BioAssay (NCATS)
Inconclusive results are not listed. Entries that show only a call come without a potency. Active and inactive are the calls of the source. Calls follow the shape of the dose curve; as a rule, active = well fitted curve in the direction sought with a large enough effect; inconclusive = small, poorly fitted or top-dose-only effect, or another doubt; inactive = no such curve, though single readings can be large; an effect the other way counts as inactive or inconclusive.

Assays:
[1] = Cell Viability - LYMP2-015 (AID 971); also: nearly all actives have a fitted effect of over 55% in size
Procedure, shortened: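 Luminescent ATP read-out (CellTiter-Glo) served as the viability measure after lymphoblastoid cells were exposed to compounds for 24 hours at 37 C. Concentration-response data were fitted with the Hill equation to give AC50.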

[2] = Cell Viability - LYMP2-017 (AID 972); also: series mostly up to about 92 µM; nearly all actives have a fitted effect of over 55% in size
Procedure, shortened: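 2500 cells/well, 5 h 37 C; cpd 24 h 37 C in complete medium; CellTiter-Glo, 30 min RT; luminescence (ATP). AC50 via Hill fit, qHTS.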

[3] = Cell Viability - LYMP2-019 (AID 973); also: nearly all actives have a fitted effect of over 55% in size
Procedure, shortened: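 Luminescent ATP read-out (CellTiter-Glo, 30 min room temperature) served as the viability measure after 24 hr treatment of lymphoblastoid cells at 37 C. Concentration-response data were fitted to the Hill equation for AC50.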

[4] = Cell Viability - LYMP2-021 (AID 974);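 also: compound exposure lasts 24 hours at 37 °C; nearly all actives have a fitted effect of over 55% in size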
Procedure, shortened: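 Plate 2500 lymphoblastoid cells per well and incubate 5 hr at 37 C. Add compounds over a concentration range and incubate 24 hr at 37 C. Add CellTiter-Glo, wait 30 min at room temperature, read luminescence.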

[5] = Cell Viability - LYMP2-023 (AID 975)
Procedure, shortened: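 2500 cells/well, 5 hr 37 C; cpd 24 hr 37 C; CellTiter-Glo, 30 min RT; luminescence. qHTS conc-response, Hill fit -> AC50. Pos ctrl tetraoctylammonium bromide.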

[6] = Cell Viability - LYMP2-025 (AID 976); also: series mostly up to about 92 µM
Procedure, shortened: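 Seed 2500 LYMP2-025 cells/well; 5 hr at 37 C; add compound; 24 hr at 37 C; add CellTiter-Glo; 30 min RT; read luminescence. AC50 from Hill-modelled concentration-response.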

[7] = Cell Viability - LYMP2-002 (AID 977);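 also: series mostly up to about 92 µM; compound exposure lasted 24 h at 37 °C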
Procedure, shortened: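 Cytotoxicity is scored as concentration-dependent loss of cellular ATP in a human lymphoblastoid line after 24 hr compound treatment at 37 C. AC50 is obtained by modelling concentration-response data with the Hill equation.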

[8] = Cell Viability - LYMP2-006 (AID 978); also: series mostly up to about 92 µM; nearly all actives have a fitted effect of over 60% in size
Procedure, shortened: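 Cells are seeded at 2500 per well and rested 5 hr at 37 C. Compounds are added across a concentration series for 24 hr at 37 C, after which ATP is quantified by luciferase luminescence.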

[9] = Cell Viability - LYMP2-007 (AID 979);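 also: cells exposed to compound for 24 h before reading; nearly all actives have a fitted effect of over 60% in size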
Procedure, shortened: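 Luminescent ATP signal (CellTiter-Glo) serves as the viability read-out after 24 hr compound treatment of lymphoblastoid cells in complete medium at 37 C. Concentration-response data were fitted to the Hill equation to give AC50 values.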

[10] = Cell Viability - LYMP2-008 (AID 980); also: nearly all actives have a fitted effect of over 60% in size
Procedure, shortened: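 qHTS, human lymphoblastoid line, 2500 cells/well; 5 hr preincubation, 24 hr compound, 37 C. CellTiter-Glo ATP luminescence. AC50 via Hill equation. Tetraoctylammonium bromide positive control.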

[11] = Cell Viability - LYMP2-010 (AID 981); also: nearly all actives have a fitted effect of over 55% in size; also: potency is read from the fitted curve at half-maximal effect
Procedure, shortened: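 Luminescent ATP signal (CellTiter-Glo) served as the viability read-out. Cells of the human lymphoblastoid line were treated with compound over a concentration range for 24 hours at 37 C, and AC50 values came from Hill-equation modeling.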

[12] = Cell Viability - LYMP2-012 (AID 982)
[13] = Cell Viability - LYMP2-014 (AID 983); also: series mostly up to about 92 µM; nearly all actives have a fitted effect of over 50% in size
Procedure, shortened: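 Luminescent ATP signal (CellTiter-Glo, 30 min at room temperature) serves as the viability read-out after 24 hr compound exposure at 37 C. Cells were seeded at 2500 per well and settled 5 hr beforehand.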

[14] = Cell Viability - LYMP2-016 (AID 984); also: nearly all actives have a fitted effect of over 55% in size
Procedure, shortened: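 Cells were seeded at 2500 per well and rested 5 hr before a 24 hr compound exposure at 37 C. Viability was then gauged as cellular ATP by luciferase luminescence, with AC50 values fitted to the Hill equation.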

[15] = Cell Viability - LYMP2-018 (AID 985); also: nearly all actives have a fitted effect of over 50% in size
Procedure, shortened: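 Luminescent ATP signal (CellTiter-Glo, read after 30 min at room temperature) reports viable cells after 24 hr compound treatment at 37 C. Concentration-response data were fitted to the standard Hill equation for AC50.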

[16] = Cell Viability - LYMP2-020 (AID 986)
Procedure, shortened: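 Luminescent ATP signal (CellTiter-Glo, 30 min at room temperature) is the read-out after 24 h compound treatment of lymphoblastoid cells at 37 C. AC50 values come from Hill-equation fits across concentrations.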

[17] = Cell Viability - LYMP2-022 (AID 987); also: nearly all actives have a fitted effect of over 55% in size
Procedure, shortened: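 qHTS: human lymphoblastoid cells 2500/well; 5 hr 37 C; cpd added; 24 hr 37 C; CellTiter-Glo, 30 min RT; luminescence. AC50 via Hill fit; tetraoctylammonium bromide positive ctrl.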

[18] = Cell Viability - LYMP2-024 (AID 988); also: nearly all actives have a fitted effect of over 60% in size
Procedure, shortened: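 Steps: seed 2500 cells/well, 5 hr 37 C; add compound, 24 hr 37 C; add CellTiter-Glo, 30 min room temperature; read luminescence. AC50 derived by Hill modelling of concentration-dependent ATP loss.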

[19] = Cell Viability - LYMP2-026 (AID 989); also: nearly all actives have a fitted effect of over 50% in size
Procedure, shortened: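 Luminescent ATP signal (CellTiter-Glo, 30 min room temperature) measures viable lymphoblastoid cells after 24 hr compound treatment at 37 C. Decreased ATP reflects acute toxicity; AC50 values come from Hill-equation modeling.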

[20] = target: Alpha-galactosidase A (Homo sapiens) (UniProt P06280); assay: Counterscreen for Glucocerebrosidase Inhibitors: qHTS Assay for Human alpha-Galactosidase at pH 4.5 (AID 992)
Procedure, shortened: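 Concentration-response curves (0.7 nM to 77 uM final) were modeled with the Hill equation to give AC50. Reactions: 2 nM enzyme, 80 uM fluorogenic alpha-galactoside, pH 4.5 citric acid buffer, 20 min, room temperature.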

Sequence of Alpha-galactosidase A (Homo sapiens) (P06280 whole entry, looked up): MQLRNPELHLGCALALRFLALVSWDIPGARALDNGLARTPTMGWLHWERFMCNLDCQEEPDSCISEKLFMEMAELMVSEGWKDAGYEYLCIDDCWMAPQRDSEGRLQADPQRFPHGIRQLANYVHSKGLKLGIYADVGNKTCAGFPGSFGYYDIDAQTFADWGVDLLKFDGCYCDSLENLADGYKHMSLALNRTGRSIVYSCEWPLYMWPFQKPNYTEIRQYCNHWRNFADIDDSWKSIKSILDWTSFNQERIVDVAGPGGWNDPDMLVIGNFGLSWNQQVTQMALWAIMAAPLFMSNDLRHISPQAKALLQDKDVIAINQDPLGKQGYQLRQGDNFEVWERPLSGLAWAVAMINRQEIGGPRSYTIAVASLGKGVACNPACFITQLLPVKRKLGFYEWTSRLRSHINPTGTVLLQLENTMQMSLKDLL

| SMILES | outcome [1] | outcome [2] | outcome [3] | outcome [4] | outcome [5] | outcome [6] | outcome [7] | outcome [8] | outcome [9] | outcome [10] | Potency [11] | outcome [12] | outcome [13] | outcome [14] | outcome [15] | outcome [16] | outcome [17] | outcome [18] | outcome [19] | outcome [20] |
| --- | --- | --- | --- | --- | --- | --- | --- | --- | --- | --- | --- | --- | --- | --- | --- | --- | --- | --- | --- | --- |
| CC(=O)O[C@@H]1CC(C)=C2[C@H]1[C@H](C)CC[C@H]2/C=C(\C)C(=O)O | inactive | inactive | inactive | inactive | inactive | inactive | inactive | inactive | inactive | inactive | inactive | inactive | inactive | inactive | inactive | inactive | inactive | inactive | inactive |  |
| Nc1ccccc1N | inactive | inactive | inactive | inactive | inactive | inactive |  |  | inactive |  | 15.8 µM (active) | inactive | inactive | inactive | inactive |  |  |  | inactive |  |
| Cc1ccc(N)cc1O | inactive | inactive | inactive | inactive | inactive | inactive | inactive | inactive | inactive | inactive | inactive | inactive | inactive | inactive | inactive | inactive | inactive | inactive | inactive |  |
| CC(=O)O[C@H]1C(=O)[C@@]2(C)[C@H]([C@H](OC(=O)c3ccccc3)[C@]3(O)C[C@H](OC(=O)[C@H](O)[C@@H](NC(=O)c4ccccc4)c4ccccc4)C(C)=C1C3(C)C)[C@]1(OC(C)=O)CO[C@@H]1C[C@@H]2O |  |  |  |  |  |  |  |  |  |  |  |  |  |  |  |  |  |  |  | inactive |
